Most compounds without a hit are left out; they make up all but 11% or so of the library.
HPGD block = blocks human HPGD enzyme activity | Potency, µM, for the others: at the highest dose activity change, negative = inhibition, most hits filed as inhibitors | AID 894 | purified HPGD, NADH fluorescence kinetic, PGE2 substrate | hit rate 4.3% among 150,000; note: potency is the fitted concentration of half-maximal effect
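20 nM HPGD preincubated 15 min at room temperature with compound in 50 mM Tris-HCl pH 8, 0.01% Tween 20. Started with 1 mM NAD+ and 30 uM prostaglandin E2; NADH fluorescence (360/450 nm) read 5 times over 30-s intervals, last minus first.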
PNC assembly inh = blocks assembly of the perinucleolar compartment; PC3M PTB-GFP, PNC prevalence imaging, 16 h; stronger effect = lower value; activity change (PNC), negative = inhibition, % at 10 µM; hit rate 3.1% among 140,000;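 active = readout at or below -70, meaning at least 70% loss of cells showing the perinucleolar compartment, a nuclear body marking cancer cells; inconclusive = readout between -30 and a set limit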;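 note: plate controls were DMSO wells for no effect and camptothecin positive control wells for full effect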
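Read-out is percentage of cells bearing a perinucleolar compartment, from automated 20x imaging of fixed, Hoechst-stained PC3M PTB-GFP cells. Cells were seeded 4 h, then exposed 16 h to compound (23 nl of library stock) in duplicate plates.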
ALDH1A1 inh = inhibitors of human aldehyde dehydrogenase 1A1; P00352; Purified ALDH1A1, NADH fluorescence, propionaldehyde substrate; Potency, µM (top dose mostly 75.3 µM), inactives show at the highest dose activity, negative = inhibition, hits mostly inhibitors; hit rate 7.3% among 220,000; AID 1030;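 note: potency is the fitted concentration of half-maximal effect; plate controls were no enzyme wells and a reference inhibitor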
Target sequence (P00352 whole entry, looked up): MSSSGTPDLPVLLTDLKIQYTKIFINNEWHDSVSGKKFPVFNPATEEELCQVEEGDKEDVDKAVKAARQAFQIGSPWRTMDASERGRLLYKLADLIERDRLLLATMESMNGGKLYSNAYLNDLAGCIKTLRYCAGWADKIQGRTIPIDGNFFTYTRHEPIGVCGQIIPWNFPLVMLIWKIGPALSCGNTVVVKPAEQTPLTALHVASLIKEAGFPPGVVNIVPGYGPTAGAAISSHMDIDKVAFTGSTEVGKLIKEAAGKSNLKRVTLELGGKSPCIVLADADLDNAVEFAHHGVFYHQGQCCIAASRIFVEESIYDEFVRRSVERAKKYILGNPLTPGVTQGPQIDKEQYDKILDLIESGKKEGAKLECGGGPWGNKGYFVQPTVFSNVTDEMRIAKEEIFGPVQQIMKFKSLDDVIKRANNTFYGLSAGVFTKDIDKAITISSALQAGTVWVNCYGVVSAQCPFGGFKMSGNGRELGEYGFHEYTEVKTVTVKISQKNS
Active calls of the source: *; ? = inconclusive; nt = not tested or not shown; [ ] = another dose, or the depositor's remark. Unless noted, calls come from the whole dose curve; as a rule, active = well fitted inhibition curve with a large enough effect (not every such curve was filed as active); inconclusive = small, poorly fitted or top-dose-only effect, or another doubt; inactive = no such curve, though single readings can be large or run the other way. Unless noted, % is set by controls: 0 for no effect and ±100 for the full control effect.

SMILES	HPGD block	PNC assembly inh	ALDH1A1 inh
CCOC(=O)c1cnc(SC2CC(=O)N(c3ccc(OC)c(OC)c3)C2=O)nc1N (centres undefined)	-13%	-4	?
O=C(COC(=O)c1ccc(Br)o1)Nc1ncc(Cl)cc1Cl	nt	nt	19µM*
Cc1ccc(C(=O)n2c(N)nc3ccccc32)cc1	nt	nt	7%
O=C(NCc1ccc(F)cc1)C(C(=O)NCc1ccc(F)cc1)c1ncc(C(F)(F)F)cc1Cl	nt	nt	4%
CCCC(CCC)C(=O)Oc1cc(C)[nH]c(=O)c1[N+](=O)[O-]	nt	nt	-13%
Cc1cc(Cl)c(S(=O)(=O)NCc2ccncc2)cc1OCC(N)=O	-4%	-13	?
CCN1CCN(CCCNC(=O)c2cc3sccc3n2CC)CC1	-17%	-21	?
COCCSc1ccccc1C(=O)Nc1cc(C)on1	32µM*	?	?
Cc1ccc2cc(CN(CC3CCCO3)C(=S)NCc3ccco3)c(=O)[nH]c2c1 (centres undefined)	nt	nt	3.5µM*
C=CCN=c1scc(C)n1/N=C/c1ccc(O)c(O)c1	nt	nt	22µM*
CCN1CCN(C(=O)c2ccc(C(F)(F)F)cc2)CC1	nt	nt	12%
Cc1cccc(CN2CCC(CNC(=O)CCNC(=O)Cn3ccc4ccccc4c3=O)CC2)c1	-2%	?	9%
Cc1ccc(NS(=O)(=O)c2cc([N+](=O)[O-])ccc2NNC(=S)Nc2cccc(Cl)c2)c(C)c1	28µM*	-24	0.28µM*
COc1cc(NC(=O)c2ccc3c(c2)OCCO3)ccc1NC(=O)c1cccs1	nt	nt	-9%
Cc1nn(C)c(C)c1N1C(=O)c2cccc3c(Br)ccc(c23)C1=O	-20%	-2	2%
CC(=O)Nc1c(C(=O)NCc2ccccc2)nnn1Cc1ccccc1	-2%	-12	1%
CCCc1ncc(C(O)c2ccccc2OC)n1C (centres undefined)	nt	nt	3%
CC(C)=CC(=O)OCC(=O)Nc1ncc(Cl)c(C)c1Cl	-10%	10	-10%
CC(=O)Nc1ccc(NC(=O)CSc2ccc(C)cc2)cc1	-9%	-7	2%
Cn1c(SC/C=C/c2ccccc2)nnc1-c1ccco1	-26%	-100*	?
Cc1ccc(C(=O)COC(=O)CNC(=O)CNC(=O)c2ccc(C)cc2)cc1	-1%	-1	12%
C=CCn1cc(/C=N/N2C(=O)C3C4C=CC(C4)C3C2=O)c2ccccc21 (centres undefined)	nt	nt	25µM*
CCC(C)C(NC(=O)C(C)NC(=O)CNC(=O)CNC(=O)OCc1ccccc1)C(=O)OC (centres undefined)	-10%	51	2%
CCS(=O)(=O)N1CCN(C(=O)c2cccc(OC)c2)CC1	-3%	6	3%
Clc1cccc(-c2nnc3sc(-c4ccc5c(c4)OCO5)nn23)c1	nt	6	20µM*
SMILES	HPGD block	PNC assembly inh	ALDH1A1 inh
O=C(CN1CCN(c2ccc(O)cc2)CC1)NC(=O)NCc1ccco1	nt	58	?
O=C(c1ccco1)N1CCN(C(=O)c2cc3sccc3n2Cc2ccccc2)CC1	-8%	16	?
CC(C)C(=O)c1cn(CC(=O)NCc2ccco2)c2ccccc12	-15%	-100*	0%
CC(C)CC(=O)NNC(=S)Nc1ccc(S(N)(=O)=O)cc1	nt	nt	11µM*
COc1cc(OC)c(C2=Nc3ccc(Br)cc3C(c3ccccc3)N2CC(=O)NN)cc1OC (centres undefined)	nt	nt	7%
CC(C)Oc1ccc(CNC2CCOC(C)(C)C2)cc1 (centres undefined)	-10%	18	2%
CCC(=O)c1ccc(N2CCN(C(=O)c3ccccc3)CC2)c(F)c1	nt	nt	-2%
O=C(Nc1ccc2snnc2c1)N1CCOCC1	-15%	0	7%
CCCC(C)c1nnc(NC(=O)CS(=O)(=O)Cc2ccccc2)s1 (centres undefined)	13µM*	6	25µM*
Cc1ccccc1-c1nnc(SCc2ccccc2F)o1	16µM*	32	-12%
CCC(C)c1ccc(NC(=O)COC(=O)C2=COCCO2)cc1 (centres undefined)	-5%	-7	2%
O=C(Nc1ccccc1Cl)N1CCN(C/C=C/c2ccccc2)CC1	-3%	-91*	10%
C=CCSc1nnc(CNC(=O)c2ccc(Cl)cc2)n1CC	nt	nt	5%
CC(C)NC(=O)CC(=O)N/N=C/c1ccc(F)cc1	2%	46	1%
CCC(CC)C(=O)OCC(=O)NC12CC3CC(CC(C3)C1)C2	-18%	42	?
O=C(Nc1ccccc1)c1cc(-n2cnnc2)ccc1Cl	-14%	?	-3%
O=C(c1cccc(F)c1)N1CCC[C@@]2(CCN(C(c3ccccc3)c3ccccc3)C2)C1	-28%	nt	8.9µM*
COc1cccc(-n2nnc3c(=O)n(CC(=O)Nc4ccc(C)cc4)cnc32)c1	nt	nt	5%
CC(C)(C)NC(=O)Cn1c(SCC(=O)NC2CCCCC2)nc2ccccc21	-2%	-100*	0%
COc1ccc(C(=O)c2ccc(Cl)cc2)c2ccccc12	-7%	-1	-6%
CN(C(=O)c1cccnc1)c1nc(-c2ccccc2)cs1	-6%	-25	7%
CCOc1ccc(N2CC(C(=O)OC)CC2=O)cc1 (centres undefined)	-28%	?	16%
COc1cc(OC)cc(C(=O)NCC(=O)OCC(=O)Nc2ncc(Cl)cc2Cl)c1	nt	nt	25µM*
O=C(N1CCOCC1)C(F)(F)C(F)(F)C(F)(F)C(F)(F)C(=O)N1CCOCC1	2%	33	6%
O=C(Nc1ccccc1)c1ccc2ccccc2n1	nt	nt	-2%
SMILES	HPGD block	PNC assembly inh	ALDH1A1 inh
CCOc1ccc(OCCCCN2CCCC2)cc1	1%	-6	?
CC(c1ccc(C(C)(C)C)cc1)S(=O)CC(O)CO (centres undefined)	-4%	-112*	4%
CN(CCOC(=O)/C=C/c1ccco1)Cc1ccccc1	nt	nt	22µM*
CCC1(C)Cc2c(sc3nc(SCC(=O)O)[nH]c(=O)c23)CO1 (centres undefined)	?	-102*	?
CSc1ccccc1NC(=O)c1cc(-c2cccnc2)nc2ccc(Br)cc12	nt	nt	0%
COCCN(Cc1cc2cc(C)c(C)cc2nc1Cl)C(=O)N1CCOCC1	nt	nt	14%
COc1ccc(S(=O)(=O)NNC(=O)c2cc3cc4ccccc4nc3s2)cc1	-25%	?	?
Cc1ccc(NC(=O)Cn2c(=S)[nH]c3ccccc32)cc1	nt	nt	10µM*
CC(=O)c1ccccc1NCC(=O)Nc1ccc(C)cc1	nt	nt	13µM*
O=C(c1ccccc1)N1CCN(c2ccc([N+](=O)[O-])c(NCc3cccnc3)c2)CC1	-10%	-26	11µM*
CC(C)CO/N=C1/C[C@@H](O)[C@@H](O)[C@@H]2[C@@H]3C(=O)N(C[C@@H]4CCCO4)C(=O)[C@H]3CC[C@H]12	nt	nt	2%[13.5 µM]
COc1ccc(-c2nnn(CC(=O)NCCc3ccc(OC)c(OC)c3)n2)cc1	nt	nt	-6%
CC(C)(C)NC(=O)C(c1ccc(O)cc1)N(C(=O)Cn1nnc(-c2ccc(F)cc2)n1)c1ccccc1F (centres undefined)	nt	nt	3%
COc1ccccc1CNC(=O)C(C)NS(=O)(=O)c1ccc(Br)cc1 (centres undefined)	-5%	11	28µM*
COC(=O)c1cc2sc(Cl)cc2n1CC(=O)NCCC(C)C	-6%	?	4%
COCC(=O)Nc1nnc(COc2ccc(Cl)cc2)s1	-18%	-18	-2%
